# Source: PubChem (National Center for Advancing Translational Sciences (NCATS))
# Compounds with a hit are over-represented: about 8.9% of the library has one in this group of screens.
# DRD3 antagonist – antagonists of human D3 dopamine receptor | P35462 | D3R cells, DiscoveRx beta-arrestin luminescence, antagonist mode; stronger effect = lower value | max response, negative = inhibition, % | 2.5% of 360,000 active | AID 652054; in the data active means max response below about -50%; inconclusive means no clear call, values can overlap the other calls
# Target sequence (P35462 whole entry, looked up): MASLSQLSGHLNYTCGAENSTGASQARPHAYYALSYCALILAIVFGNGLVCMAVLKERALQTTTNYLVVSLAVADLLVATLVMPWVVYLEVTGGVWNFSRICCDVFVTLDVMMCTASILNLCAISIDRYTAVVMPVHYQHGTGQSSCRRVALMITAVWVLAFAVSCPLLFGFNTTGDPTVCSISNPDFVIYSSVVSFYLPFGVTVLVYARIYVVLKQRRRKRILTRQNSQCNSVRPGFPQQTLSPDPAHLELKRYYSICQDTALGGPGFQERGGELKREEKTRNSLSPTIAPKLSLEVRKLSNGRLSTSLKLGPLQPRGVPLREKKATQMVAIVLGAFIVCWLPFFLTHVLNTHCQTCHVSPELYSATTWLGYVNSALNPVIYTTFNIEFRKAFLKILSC
#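 Cells expressing the human receptor were seeded at 1500 cells/well, incubated overnight at 37 degrees C in 5% CO2, then exposed to library compounds with dopamine controls for 90 minutes at 37 degrees C before luminescent detection.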
# MCF10A rereplic – DNA re-replication induction in MCF 10a cells; MCF 10A DNA re-replication, Hoechst nuclear intensity, 48 h; Potency, µM (doses to about 46.1 µM), actives largely listed as activators; AID 624296; 2.9% of 350,000 active; further: nearly all actives have a fitted effect of over 50% in size
# KB-3-1 tox – KB-3-1 parental cell cytotoxicity | AID 1347075 | 1.4% of 400,000 active | KB-3-1 viability, CellTiter-Glo ATP luminescence, 72 h | Potency, µM (top dose mostly 46.1 µM), hits mostly cytotoxic; further: nearly all actives have a fitted effect of over 60% in size
#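 Parental KB-3-1 viability, qHTS format: 72 h compound exposure, 37 °C; CellTiter-Glo; media-only wells and DMSO plates as controls; concentration-effect fits on corrected data.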
# SW480 rereplic – inducers of DNA re-replication in SW480 colon cancer cells. SW480 DNA re-replication, Hoechst DNA content imaging, 48 h. Potency, µM (series often up to 46.1 µM), hits mostly activators. 1.8% of 340,000 active. AID 624297; further: nearly all actives have a fitted effect of over 55% in size
#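 Treated cells incubate 48 hr (37 C, 5% CO2), are stained 40 min with Hoechst, and nuclear fluorescence is enumerated; a rise in nuclei with high DNA signal marks re-replication.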
# KB-V1 MDR tox – kills drug-selected multidrug resistant KB-V1 cells; KB-V1 MDR cells viability, CellTiter-Glo, 72 h; Potency, µM (titrated, usually from 46.1 µM), hits mostly cytotoxic; 3.4% of 400,000 active; AID 1347076; further: nearly all actives have a fitted effect of over 60% in size
#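 KB-V1 cells (P-gp-expressing MDR subline of KB-3-1) in phenol-red-free DMEM with 10% FBS were exposed to library compounds over a concentration series for 72 h at 37 degrees C. Viability read by CellTiter-Glo luminescence; concentration-effect curves fitted after normalization.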
# D3 ag – agonists of human D3 dopamine receptor; P35462; D3R DiscoveRx beta-arrestin cells, luminescence, 90 min; max activation, %; 0.58% of 410,000 active; AID 652048; in the data active means max activation above about 30%
#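 Agonist-mode cell screen: cells plated at 1500/well and incubated overnight at 37 °C, then exposed to library compounds for 90 min at 37 °C. Detection reagent was added for 30–60 min at room temperature, and luminescence was read.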
# A number is an active result; 0 = inactive; ? = inconclusive; - = no result shown; ! = not confirmed by another sample; [ ] = another dose, or the depositor's remark. Unless noted, the call rests on the fitted dose curve; in most records, active means well fitted curve in the direction sought with a large enough effect; inconclusive means small, poorly fitted or top-dose-only effect, or another doubt; inactive means no such curve, though single readings can be large; an effect the other way counts as inactive or inconclusive.
SMILES,DRD3 antagonist,MCF10A rereplic,KB-3-1 tox,SW480 rereplic,KB-V1 MDR tox,D3 ag
Cc1ccc(-c2nnn(CC(=O)N(Cc3ccccc3)C(C(=O)NC3CCCC3)c3ccncc3)n2)o1 (centres undefined),0,?,0,0,21µM,0
CN=C(NC)NCc1ccccc1,-,-,-,-,-,0
CNC(=O)c1c(NC(=O)c2ccc(S(=O)(=O)N3CCCc4ccccc43)cc2)sc2c1CCN(C)C2,?,20.6µM,0,?,0,0
CC1=C([N+](=O)[O-])C(c2cccc(Br)c2)C2=C(N1)c1ccccc1C2=O (centres undefined),-94.4,?,1.64µM,0.651µM,?,0
CCCOC(=O)c1ccc(NC(=O)Cc2csc(C)n2)cc1,-,-,-,-,-,0
CN(C)S(=O)(=O)Oc1ccsc1C(=O)Nc1cccc(Cl)c1Cl,0,0,?,0,21µM,0
O/N=C/c1ccc(OCc2ccccc2F)c(Cl)c1,0,?,?,0,16.4µM,0
Cc1cc(NCc2ccccc2)nc2ccccc12,-57,0,0,0,0,0
C[N+]1(CCCCSc2ccc(O)cc2)CCCCC1,0,0,18.4µM,0,0,0
O=C(O)CC1c2ccccc2CCN1C(=O)Nc1cc(Cl)ccc1Cl (centres undefined),-,-,-,-,-,0
Cc1ccc(OCCSc2nc3ccccc3n2CC(=O)NC(C)C)cc1,-,-,0,-,0,0
O=C(NC1CCCC1)c1ccccc1OCc1ccccc1,0,?,0,0,?,0
Cc1ccc(NC(=O)c2nc(S(=O)(=O)Cc3ccccc3)ncc2Cl)cc1,-86.4,?,13µM,0,?,0
Cc1oc2c(c1C(=O)Nc1cccc(Br)c1)C1=NCCN1C=N2,-,-,0,-,0,0
CCSc1nnc(NC(=O)c2cccc(S(=O)(=O)N(C)c3ccc(C)cc3)c2)s1,0,?,0,18µM,15µM,0
CC(C)(C)c1ccc(C(=O)N2CC(=O)Nc3ccc(F)cc3C2c2ccc(F)cc2)cc1 (centres undefined),-,-,18µM,-,?,0
CC(C)Oc1ccc(CNC(=O)c2cnc3sc(N4CCCCC4)nn3c2=O)cc1,-,-,0,-,?,0
CC(=O)Nc1nc(C)c(-c2csc(Nc3ccc(O)cc3)n2)s1,0,18µM,8.2µM,?,0,0
O=[N+]([O-])c1ccc(C(O)CN2CCN(c3ccccc3)CC2)cc1 (centres undefined),0,0,0,0,0,34
COc1ccc(C(CNC(=O)c2cccc(S(=O)(=O)Nc3cccc(C)c3)c2)N2CCOCC2)cc1 (centres undefined),0,0,0,0,21µM,0
COc1cc(C(=O)NCCCNc2nc3cc(C)cc(C)c3cc2C#N)cc(OC)c1OC,0,?,?,0,5.8µM,0
C[C@@H](O)[C@H]1C(=O)N2C(C(=O)[O-])=C(SC3Cn4cnc[n+]4C3)[C@H](C)[C@H]12 (some centres undefined),-,-,-,-,-,0
Cc1nnc(NC(=O)C(=O)c2cc(C)n(-c3ccc(C)c(C)c3)c2C)s1,-,-,0,-,0,0
CC(=O)c1sc(NC(=O)CN2C(=O)NC3(CCCC3)C2=O)nc1-c1ccccc1,0,0,0,0,0,0
COc1cccc(C(=O)NCc2cn3cccc(C)c3n2)c1,-,-,-,-,-,0
SMILES,DRD3 antagonist,MCF10A rereplic,KB-3-1 tox,SW480 rereplic,KB-V1 MDR tox,D3 ag
COc1ccc(-n2nnc3c(SCC(=O)N4CCCc5ccccc54)ncnc32)cc1,0,0,0,12µM,0,0
OCCC1CN(Cc2cccc(-c3ccco3)c2)CCN1Cc1ccsc1 (centres undefined),-76.6,0,0,?,0,0
Cc1[nH]n(-c2ccc(Br)cc2)c(=O)c1/C=N/NC(=O)c1ccccc1,0,0,7.31µM,?,1.3µM,0
CC(C)c1cc(C(C)C)c(S(=O)(=O)N2c3ccccc3[C@@]3(Br)C[C@H]4C(=O)N[C@@H](Cc5ccccc5)C(=O)N4[C@@H]23)c(C(C)C)c1,0,0,16µM,?,?,0
CCOC(=O)c1c(NC(=O)C2=C(C)NC(=S)NC2c2ccc(F)cc2)sc(C)c1C (centres undefined),0,18µM,0,?,?,0
COc1cc(S(=O)(=O)NCCOC23CC4CC(CC(C4)C2)C3)c(OC)cc1Cl,0,?,?,0,5.8µM,0
Cn1c(=O)c2sccc2n2c(CCC(=O)NCc3ccccc3)nnc12,-,-,0,-,0,0
CN1CCN(C(=O)c2ccccc2N(Cc2ccccc2)S(C)(=O)=O)CC1,?,0,0,0,0,0
CCOC(=O)c1cc(C(=O)NNC(=O)c2cccc([N+](=O)[O-])c2)c(C)nc1C,0,0,0,?,?,0
O=C1Nc2ccc(Br)cc2/C1=C/C(=O)c1ccccc1,0,18.4µM,?,?,?,0
COC(=O)c1ccc(-c2sc3nc(N4CCOCC4)c4c(c3c2N)CCCC4)o1,0,?,?,0.631µM,0,0
N[C@@H](Cc1cc(I)c(Oc2ccc(O)c(I)c2)c(I)c1)C(=O)O,0,21µM!,?,0,0,0
CCCCC(=O)NC(c1ccc(N(C)C)cc1)c1ccc2cccnc2c1O (centres undefined),0,?,?,?,?,0
COC(=O)c1nn(-c2c(C)n(C)n(-c3ccccc3)c2=O)cc1O,0,4.11µM,0,0,0,0
CCC1CCCCN1C(=O)COC(=O)c1cc(=O)[nH]c2ccccc12 (centres undefined),0,0,0,0,18µM,0
Cc1nc(SCC(=O)Nc2ccccn2)n[nH]1,0,0,0,0[1.84 µM],0,0
O=C(NNC(=S)Nc1ccc(F)cc1)c1cccc([N+](=O)[O-])c1,?,0,0,0,0,0
CC1=C(c2ccc(C)c(C)c2)S(=O)(=O)N=C1N1CCC(C(=O)N2CCCCC2)CC1,-,-,0,-,0,0
CCN(CC)S(=O)(=O)c1ccc(C(=O)Nc2nnc(CSC)o2)cc1,0,0,0,0,?,0
C=CCn1c(SCC(=O)Nc2ccccc2C)nc2sc(C)c(C)c2c1=O,0,?,0,?,?,0
O=[N+]([O-])c1ccc(NNC(=S)Nc2ccc(F)cc2)cc1,0,0,?,0,21µM,0
CCOc1ccc(CN(C)c2ccc(S(=O)(=O)N3CCN(C)CC3)cc2[N+](=O)[O-])cc1OC,0,?,7.3µM,0,2.3µM,0
O=S(=O)(c1ccc(F)cc1)N(Cc1nc(-c2ccccc2)no1)C1CCCCC1,-,-,-,-,-,0
CCOC(=O)c1ccc(NC(=O)C2=C(C)C(=O)OC23CCCCCC3)cc1,-,-,0,-,0,0
